This is a sample that favours compounds with a hit; in the whole collection about 5.7% have one here.
A549 tox: Nrf2 qHTS screen for inhibitors: counterscreen for cytotoxicity; A549 ARE-Fluc cells, CellTiter-Fluor viability, 18-24 h; actives 0.16% (n = 390,000); Potency, µM (titrated, usually from 46 µM), for inactives: top-dose activity change, negative = cytotoxicity, hits mostly inhibitors; AID 504648, 2011; also: potency is read from the fitted curve at half-maximal effect
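A549 ARE_Fluc cells in 5% FBS OPTI-MEM were exposed to compounds in concentration-response for 18-24 h at 37 deg C. Viability was read by CellTiter-Fluor fluorescence (Ex 405/Em 525) after 30 min, before the luciferase read.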
PI4K2A inh: qHTS for small molecular inhibitors of PI4K2A; purified PI4K2A, ADP-Glo luminescence, 1 h; hits give low values; activity change, negative = inhibition, % at 76.9 µM; actives 0.13% (n = 420,000); AID 1346378, 2018; in the data active = activity change below about -50%; inconclusive = mostly about -30% to -49%;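 also: -100% = wells without enzyme as full effect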
Target sequence (Q9BTU6 whole entry, looked up): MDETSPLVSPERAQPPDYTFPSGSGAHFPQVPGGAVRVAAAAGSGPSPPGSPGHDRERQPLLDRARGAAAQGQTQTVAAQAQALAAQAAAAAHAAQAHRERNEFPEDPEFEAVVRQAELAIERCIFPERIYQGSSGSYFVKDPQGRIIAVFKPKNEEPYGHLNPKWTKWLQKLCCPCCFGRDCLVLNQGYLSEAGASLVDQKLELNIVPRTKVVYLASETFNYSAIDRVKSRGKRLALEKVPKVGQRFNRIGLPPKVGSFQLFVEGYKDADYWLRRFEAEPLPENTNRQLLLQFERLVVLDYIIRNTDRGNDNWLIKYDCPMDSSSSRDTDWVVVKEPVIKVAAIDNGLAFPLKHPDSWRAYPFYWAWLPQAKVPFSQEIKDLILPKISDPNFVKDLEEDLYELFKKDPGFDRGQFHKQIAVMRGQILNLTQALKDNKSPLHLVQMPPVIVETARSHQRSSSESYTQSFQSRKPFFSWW
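PI4K2A activity was measured by ADP-Glo luminescence: enzyme (4 ug/mL stock) and phosphatidylinositol (1.2 mM stock) in Tris pH 7.5/MgCl2/EGTA/Triton X-100 buffer were reacted with ATP (300 microM stock) for one hour at ambient temperature.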
Nrf2 inh: Nrf2 qHTS screen for inhibitors; A549 ARE-Fluc reporter, luciferase luminescence, 18-24 h; Potency, µM (top dose mostly 46 µM), without a hit: top-dose activity change, negative = inhibition, hits mostly inhibitors; actives 2.1% (n = 360,000); AID 504444, 2011; also: potency is read from the fitted curve at half-maximal effect; nearly all actives have a fitted effect of over 60% in size
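Quantitative HTS in A549 cells stably bearing an antioxidant response element-firefly luciferase construct. Inhibition of Nrf2-driven transcription was scored by luminescence after 18-24 h of compound exposure at 37 °C.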
KB-3-1 tox: qHTS assay for MDR1-selective chemotherapeutics: Primary screen using the parental adenocarcinoma cell KB-3-1; KB-3-1 viability, CellTiter-Glo ATP luminescence, 72 h; Potency, µM (titrated, usually from 46.1 µM), hits mostly cytotoxic; actives 1.4% (n = 400,000); AID 1347075, 2019; also: potency is read from the fitted curve at half-maximal effect; nearly all actives have a fitted effect of over 60% in size
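Viability of parental KB-3-1 cells, measured by CellTiter-Glo luminescence, followed a 72 h incubation at 37 °C with pinned compounds in phenol-red-free DMEM containing 10% FBS.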
KB-V1 MDR tox: qHTS assay for MDR1-selective chemotherapeutics: Primary screen using the drug-selected MDR subline cells KB-V1 | actives 3.4% (n = 400,000) | KB-V1 MDR cells viability, CellTiter-Glo, 72 h | Potency, µM (series often up to 46.1 µM), actives largely listed as cytotoxic | AID 1347076, 2019; also: potency is read from the fitted curve at half-maximal effect; nearly all actives have a fitted effect of over 60% in size
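Drug-selected KB-V1 cells, grown in DMEM lacking phenol red with 10% FBS, receive compound titrations; after three days at 37 degrees C, surviving cell ATP is quantified by CellTiter-Glo luminescence and responses normalized and curve-fitted.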
Giardia killer: Small Molecules that selectively kill Giardia lamblia: qHTS; AID 540267, 2011; actives 0.15% (n = 340,000); Giardia lamblia trophozoite viability; activity change, % at 7.66 µM, hits read low; in the data active = activity change below about -80%; inconclusive = between about -30% and that limit;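 also: parasites exposed to compound for two days anaerobically before the ATP read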
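Media and compound were dispensed first, then trophozoites at 100 cells/well; plates sat 48 hrs at 37 deg C without oxygen before ATP luminescence reagent was added and read after 15-30 min at room temperature.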
Active calls of the source: *; i = inactive; ? = inconclusive; · = no result given. Unless noted, calls follow the shape of the dose curve; as a rule, active = well fitted curve in the direction sought with a large enough effect; inconclusive = small, poorly fitted or top-dose-only effect, or another doubt; inactive = no such curve, though single readings can be large; an effect the other way counts as inactive or inconclusive. Unless noted, % is scaled to controls: 0 for no effect and ±100 for the full control effect.

SMILES	A549 tox	PI4K2A inh	Nrf2 inh	KB-3-1 tox	KB-V1 MDR tox	Giardia killer
Cc1nc2c(sc3nc4c(cc32)COC(C)(C)C4)c(=O)n1Cc1ccccc1	-1%	1	·	i	5.2µM*	-24
S=c1[nH]nc(Cn2nnc3ccccc32)n1-c1ccc(Cl)cc1	?	-1	11%	i	i	32
Clc1ccc(COc2cccc(CNCc3ccncc3)c2)cc1	-14%	-3	?	?	6.5µM*	2
O=C(COc1ccc(Br)cc1)N1CCN(S(=O)(=O)/C=C/c2ccccc2)CC1	-12%	-3	?	i	?	-9
CC(C)COc1ccc(C(=O)Nc2onc3c2CCCC3)cc1	4%	-12	?	i	i	·
CCN(CC)c1ccc2nc3ccccc3[n+](CC)c2c1	8.2µM*	-55*	9.2µM*	3.7µM*	9.2µM*	-19
O=C(NNC(=O)C12CC3CC(CC(C3)C1)C2)c1ccccn1	?	-2	21µM*	?	i	-8
Cc1ccc(C(c2nnnn2CCc2ccccc2)N2CCC(C)CC2)cc1 (configuration not stated)	0%	-4	5%	?	18µM*	-12
CN(c1ccccc1)S(=O)(=O)c1cccc(NC(=O)C2=NN(c3ccccc3)C(=O)CC2)c1	-15%	-1	21µM*	i	?	-13
O=C1CCC[C@H]2C[C@H](NCc3cccc(Cl)c3)CC[C@]23CCCN13	·	-2	·	·	·	·
COc1ccc(CN(C(=O)Cc2c[nH]c3ccccc23)C(C(=O)NC2CCCCC2)c2ccc(C)o2)cc1 (configuration not stated)	?	-4	12µM*	?	?	8
CC(=O)NC(CC(=O)N(C)C1CCCCC1)c1ccccc1 (configuration not stated)	-5%	9	?	i	i	-15
CN1c2ccccc2C(O)=C(C(=S)Nc2ccccc2)S1(=O)=O	?	1	?	i	i	-17
O=C1c2ccccc2C(=O)c2c(/C=C/N3CCCCC3)ccnc21	-10%	-10	-5%	7.3µM*	2.3µM*	-23
FC(F)(F)c1nnc2c(Sc3ccccc3)nc3ccccc3n12	·	5	?	12µM*	?	-1
COc1ccc(-c2noc(C3CCCN(C(=O)NC4CCC(C)CC4)C3)n2)cc1 (configuration not stated)	·	-3	·	·	·	·
Cc1cccc(C(=O)NNc2ncnc3c2cnn3-c2ccc(C)c(Cl)c2)c1	10%	6	·	i	i	·
CS(=O)(=O)N1CCN(c2ccc(NC(=O)c3cc4ccccc4o3)cc2)CC1	-16%	2	1%	i	i	-25
COC(=O)[C@H]1C[C@@]2(C#N)c3ccccc3N(C(=O)OC(C)(C)C)[C@H]2N1C(=O)OC(C)(C)C	·	-1	·	·	·	·
COc1ccc(C)cc1NC(=O)c1cc2c(s1)CCC2	21%	-1	28%	i	?	?
O/N=C/c1ccc(OCc2ccccc2F)c(Cl)c1	9%	-7	?	?	16µM*	-3
Cc1nn(C)c(C)c1CNC(=O)c1cc2n(n1)C(C(F)(F)F)CC(c1cccs1)N2 (configuration not stated)	-7%	-2	18µM*	i	?	-12
C[n+]1ccccc1/C=C/c1ccc2ncccc2c1	?	-4	-17%	i	i	-4
Cc1ccc(C2=NN(Cc3nnc(-c4ccccc4)o3)C(=O)SC2)cc1	-3%	3	-10%	i	13µM*	-5
COc1ccccc1NC(=O)CN1C(=O)C2(SCC(=O)N2c2ccc(C)c(C)c2)c2ccccc21 (configuration not stated)	?	2	21µM*	18µM*	?	·
SMILES	A549 tox	PI4K2A inh	Nrf2 inh	KB-3-1 tox	KB-V1 MDR tox	Giardia killer
CC1CCN(S(=O)(=O)c2ccc(C(=O)NCc3ccc4c(c3)OCO4)cc2)CC1	10%	-4	·	i	i	8
Cc1ccc(C(=O)COC(=O)c2cccc(NC(=O)c3ccc([N+](=O)[O-])cc3[N+](=O)[O-])c2)cc1	-27%	-4	-18%	?	18µM*	-101*
COC(=O)c1ccc(Cn2cc(C(F)(F)F)cc([N+](=O)[O-])c2=O)cc1	-6%	-4	-11%	i	i	-95*
N/C(=N/OC(=O)c1ccccc1Cl)c1nonc1N	-8%	-54*	?	?	i	-14
C#CC[N+](C)(C)CC#Cc1ccc(C)cc1	1%	3	?	12µM*	i	-13
CC(=NNC(=S)Nc1cccc(C)c1)c1ccccn1	-25%	-6	?	?	i	-2
COc1ccccc1/C=C/C(=O)Nc1ccc(N2CCOCC2)cc1	-23%	-2	12µM*	i	i	-3
COc1ccc(C(=O)C2CCN(C(=S)NCCc3ccccc3)CC2)cc1	-1%	-4	-11%	i	i	19
Cc1ccc(CN=C2Nc3ccccc3CS2)cc1	-4%	-9	?	?	13µM*	4
CCn1cc(C(=O)OCC(=O)c2ccccc2)c(=O)c2ccc(C)nc21	8%	4	-10%	i	?	-3
COc1ccc(C(=O)N2CCN(c3nc(C4CC4)nc4sc(C)c(C)c34)CC2)cc1	-6%	-7	-30%	?	23µM*	?
CCN(C1CCCCC1)S(=O)(=O)CCNC(=O)c1ccc2c(c1)OCO2	-14%	-1	-10%	i	i	2
Cc1ccc2nc(NC(=O)c3cc(-c4ccco4)nc4ccccc34)sc2c1	-11%	3	23µM*	?	?	0
CC(C)(C)NC(=S)N/N=C/c1c(Cl)cccc1Cl	-16%	-2	-4%	i	i	-1
Cc1csc(SC(C)c2nc3scc(-c4ccccc4)c3c(=O)[nH]2)n1 (configuration not stated)	-1%	-7	?	?	9.2µM*	-11
CCCCCCCOC(=O)C[N+](C)(C)CCOC1CC2CCC1(C)C2(C)C (configuration not stated)	1%	-8	-11%	21µM*	i	18
CCN1CCc2nc3sc(C(=O)Nc4cccnc4Cl)c(N)c3cc2C1	1%	-2	4%	i	i	6
CC(=O)CSc1nnc(-c2ccc3c(c2)OCO3)o1	-2%	-8	-20%	i	i	-10
CCOC(=O)c1c(C)[nH]c(C(=O)CN2CCN(CC)CC2)c1C	0%	11	-16%	i	i	12

Screening results (PubChem BioAssay)
